Assay [1] addresses 6-phosphogluconate dehydrogenase, decarboxylating (Homo sapiens) (UniProt P52209). The experiment in a line: inhibition of human phosphogluconate dehydrogenase – biochemical, recombinant enzyme, NADPH absorbance, primary screen (AID 1159550). To be noted: recombinant 6PGD, NADPH absorbance 341 nm; at 10 µM; stronger effect = higher value.
Assay [2] is described as follows: EMT-state selective cytotoxicity in co-culture – imaging, PC-3E GFP, TEM4-18 mCherry, primary screen (AID 1345086;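 active = compounds killing one labelled cell type while sparing the other, by normalised counts and ratio limits, not self-fluorescent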;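 as to all read-outs here: cells exposed to compound for 72 h before imaging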;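 as to red/green cell ratio (normalised): normalised mesenchymal count divided by normalised epithelial count so high means epithelial killing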). Conditions: PC-3E GFP / TEM4-18 mCherry co-culture, imaging cell counts, at 1 µM; for red/green cell ratio (normalised): actives lie on both sides, counts scaled to control wells, 1 = unselective.
Assay [3] addresses Mitogen-activated protein kinase 7 (Homo sapiens) (UniProt Q13164). As to the kind of experiment: Gal4-ERK5 driven luciferase induction – cell-based, HTS, primary screen (AID 1508626;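 active = luciferase signal above three times the same-plate solvent-only control wells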;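 also: luciferase driven by Gal4-ERK5 fusion binding five Gal4 sites before minimal TATA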). Conditions: HeLa Gal4-ERK5 transactivation, 18 h, at 5 µM, stronger effect = higher value.
Where [4] appears, read: measured here: epithelial PC-3E GFP cell survival.
[5] abbreviates: measured here: mesenchymal TEM4-18 mCherry cell survival.

Values joined by “and” are separate entries in the source; they are usually repeats but may differ in a detail not shown here. Equal entries are not always repeated. Active and inactive are the calls of the source.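 The calls were made as follows, unless noted: active = at least 20% inhibition of 6-phosphogluconate dehydrogenase activity; inactive = the rest.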

Sequence of 6-phosphogluconate dehydrogenase, decarboxylating (Homo sapiens) (P52209 whole entry, looked up): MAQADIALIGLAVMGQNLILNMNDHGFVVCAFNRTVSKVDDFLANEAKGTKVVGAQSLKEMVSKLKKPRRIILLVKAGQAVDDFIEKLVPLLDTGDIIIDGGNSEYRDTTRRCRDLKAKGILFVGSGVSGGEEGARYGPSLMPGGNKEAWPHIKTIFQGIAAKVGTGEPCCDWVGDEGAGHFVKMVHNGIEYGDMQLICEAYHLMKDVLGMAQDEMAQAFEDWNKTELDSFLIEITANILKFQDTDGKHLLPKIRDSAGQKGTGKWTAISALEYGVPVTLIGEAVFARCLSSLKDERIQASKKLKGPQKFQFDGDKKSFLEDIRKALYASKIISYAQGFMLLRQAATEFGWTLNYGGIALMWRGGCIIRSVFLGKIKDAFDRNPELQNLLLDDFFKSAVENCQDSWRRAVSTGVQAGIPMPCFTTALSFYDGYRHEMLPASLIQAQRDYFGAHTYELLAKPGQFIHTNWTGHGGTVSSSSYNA
Sequence of Mitogen-activated protein kinase 7 (Homo sapiens) (Q13164 whole entry, looked up, the tested form may be a part): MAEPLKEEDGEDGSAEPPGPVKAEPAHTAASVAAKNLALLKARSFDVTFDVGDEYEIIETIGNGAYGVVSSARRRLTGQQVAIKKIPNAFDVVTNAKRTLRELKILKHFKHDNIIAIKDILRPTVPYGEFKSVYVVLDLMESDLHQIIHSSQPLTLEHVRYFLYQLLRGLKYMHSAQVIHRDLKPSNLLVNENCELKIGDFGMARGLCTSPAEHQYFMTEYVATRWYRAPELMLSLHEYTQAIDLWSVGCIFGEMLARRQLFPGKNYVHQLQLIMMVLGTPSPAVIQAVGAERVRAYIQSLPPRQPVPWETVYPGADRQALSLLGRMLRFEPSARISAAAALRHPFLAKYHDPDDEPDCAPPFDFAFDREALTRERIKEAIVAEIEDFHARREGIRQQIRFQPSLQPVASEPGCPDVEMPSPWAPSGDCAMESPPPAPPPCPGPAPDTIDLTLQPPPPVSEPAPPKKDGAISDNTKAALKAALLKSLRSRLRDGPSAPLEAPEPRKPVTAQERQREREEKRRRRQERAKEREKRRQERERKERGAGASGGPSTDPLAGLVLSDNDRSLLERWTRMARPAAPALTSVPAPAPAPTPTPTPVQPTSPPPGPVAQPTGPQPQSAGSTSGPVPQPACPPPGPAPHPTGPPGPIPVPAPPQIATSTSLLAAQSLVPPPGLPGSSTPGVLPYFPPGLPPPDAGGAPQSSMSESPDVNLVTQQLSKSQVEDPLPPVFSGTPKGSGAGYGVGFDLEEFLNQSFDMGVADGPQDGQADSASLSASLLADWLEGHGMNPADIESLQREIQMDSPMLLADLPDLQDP

In general, inhibition refers to the change of the read-out against control, counted positive when it falls. In the case of `COc1cc(O)c2c(=O)cc(C)oc2c1CC=C(C)C`, the inhibition in assay [1] is 12.4% (inactive). Moreover, the red/green cell ratio (normalised) in assay [2] is 1.22 (inactive). Moreover, the figures for the normalised cell number in assay [2] (setting [4]) and in assay [2] (setting [5]) were 0.96 and 1.17, respectively. Moreover, the luciferase signal in assay [3] is 36 AU (inactive).

For the molecule `CCCCC[C@H](CC(=O)O)C(=O)O`, in assay [1], the inhibition was 0.671% (inactive). Further, the red/green cell ratio (normalised) in assay [2] was 0.96 (inactive). In addition, the normalised cell number was 0.99 in assay [2] (setting [4]) and 0.94 in assay [2] (setting [5]). Besides, the luciferase signal in assay [3] was 40 AU (inactive).

Turning to `CCC(C)C(NC)C(=O)O` (stereo not given), the inhibition in assay [1] is -6.91% (inactive). Further, the red/green cell ratio (normalised) in assay [2] was 1.02 (inactive). Further, the values for the normalised cell number in assay [2] (setting [4]) and in assay [2] (setting [5]) were 1.08 and 1.11, respectively. The luciferase signal in assay [3] was 68 AU (inactive).

For the molecule `COc1c(O)cc(O)cc1O`, the inhibition in assay [1] is 8.04% (inactive). The red/green cell ratio (normalised) in assay [2] was 1.07 (inactive). Also, the normalised cell number was found to be 0.92 in assay [2] (setting [4]) and 0.98 in assay [2] (setting [5]). In assay [3], the luciferase signal is 40 AU (inactive).

Turning to `CCOc1cccc(C(=O)c2ccc(O)c(O)c2O)c1`, the inhibition in assay [1] was 11.3% (inactive). Further, the red/green cell ratio (normalised) in assay [2] was 0.95 (inactive). The normalised cell number was found to be 1.01 in assay [2] (setting [4]) and 0.96 in assay [2] (setting [5]). Also, in assay [3], the luciferase signal is 116 AU (inactive).

As for `COc1ccc(-c2cc(=O)c3c(OC(C)=O)cc(OC(C)=O)cc3o2)cc1`, in assay [1], the inhibition was -1.6% (inactive). In assay [2], the red/green cell ratio (normalised) was 0.89 (inactive). In addition, the normalised cell number amounted to 1.06 in assay [2] (setting [4]) and 0.95 in assay [2] (setting [5]). Moreover, the luciferase signal in assay [3] is 60 AU (inactive).

Consider `COc1cc2ccc(=O)oc2c(OC)c1OC`, for which the inhibition in assay [1] was 1.65% (inactive). For the same molecule, the red/green cell ratio (normalised) in assay [2] was 0.93 (inactive). Also, the normalised cell number in assay [2] (setting [4]) was found to be 0.81; in assay [2] (setting [5]), 0.75. The luciferase signal in assay [3] was 16 AU (inactive).

For the molecule `O=c1c(-c2cc(O)c(O)c(O)c2)coc2cc(O)c(O)c(O)c12`, the inhibition in assay [1] is 29.2% (active). Also, the red/green cell ratio (normalised) in assay [2] was 0.99 (inactive). For the same molecule, the normalised cell number in assay [2] (setting [4]) is 1.01; in assay [2] (setting [5]), 1. For the same molecule, the luciferase signal in assay [3] was 220 AU (active).

For `C=CC(C)(O)CC/C=C(\C)CCC=C(C)C` (stereo not given), the inhibition in assay [1] was -3.52% (inactive). Also, in assay [2], the red/green cell ratio (normalised) is 1.02 (inactive). The results for the normalised cell number in assay [2] (setting [4]) and in assay [2] (setting [5]) were 0.95 and 0.98, respectively. For the same molecule, the luciferase signal in assay [3] was 68 AU (inactive).

For the molecule `CC(=O)Oc1ccc2c(c1OC(C)=O)OCC1(O)Cc3c(cc(OC(C)=O)c(OC(C)=O)c3OC(C)=O)C21` (stereo not given), the inhibition in assay [1] was 18.4% (inactive). In assay [2], the red/green cell ratio (normalised) was 0.84 (inactive). The normalised cell number came to 1.08 in assay [2] (setting [4]) and 0.91 in assay [2] (setting [5]). Also, the luciferase signal in assay [3] is 44 AU (inactive).

As to `O=C1C=CC2=C3c4cc(O)c(O)cc4CC3(O)COC2=C1O` (stereo not given), in assay [1], the inhibition is 27.6% (active). Also, the red/green cell ratio (normalised) in assay [2] was 0.83 (inactive). Moreover, the normalised cell number in assay [2] (setting [4]) came out at 1.07; in assay [2] (setting [5]), 0.89. Moreover, in assay [3], the luciferase signal was 32 AU (inactive).

Take `COc1ccc(-c2coc3c(O)c(OC)ccc3c2=O)cc1`: the inhibition in assay [1] is 11.6% (inactive). Moreover, the red/green cell ratio (normalised) in assay [2] was 0.97 (inactive). In addition, the normalised cell number worked out at 1.1 in assay [2] (setting [4]) and 1.06 in assay [2] (setting [5]). Moreover, the luciferase signal in assay [3] is 100 AU (inactive).

Take `CC(=O)Oc1cc(OC(C)=O)c2c(c1)O[C@H](c1ccc(OC(C)=O)c(OC(C)=O)c1)[C@H](OC(C)=O)C2`: in assay [1], the inhibition is 13.2% (inactive) and -3.23% (inactive). In assay [2], the red/green cell ratio (normalised) was 0.86 (inactive). For the same molecule, the figures for the normalised cell number in assay [2] (setting [4]) and in assay [2] (setting [5]) were 1.41 and 1.21, respectively. The luciferase signal in assay [3] is 48 AU (inactive).

On to `Oc1ccc([C@H]2Oc3cc(O)cc(O)c3C[C@H]2O)cc1`, for which the inhibition in assay [1] was 2.29% (inactive). Besides, the red/green cell ratio (normalised) in assay [2] was 0.95 (inactive). Further, the values for the normalised cell number in assay [2] (setting [4]) and in assay [2] (setting [5]) were 0.99 and 0.94, respectively. For the same molecule, the luciferase signal in assay [3] was 140 AU (inactive).

As for `COc1ccc2c(c1)OCC(Cc1ccc(OC)c(OC(C)=O)c1)C2=O` (stereo not given), the inhibition in assay [1] is 2.88% (inactive). Further, the red/green cell ratio (normalised) in assay [2] was 0.86 (inactive). For the same molecule, the normalised cell number in assay [2] (setting [4]) amounted to 0.47; in assay [2] (setting [5]), 0.4. In addition, the luciferase signal in assay [3] is 80 AU (inactive).

Consider `C=C1C(N)CC2CC1C2(C)C` (stereo not given), for which, in assay [1], the inhibition was 16.7% (inactive). For the same molecule, the red/green cell ratio (normalised) in assay [2] was 1.05 (inactive). For the same molecule, the normalised cell number stood at 1.09 in assay [2] (setting [4]) and 1.15 in assay [2] (setting [5]). Moreover, the luciferase signal in assay [3] was 60 AU (inactive).
